# Experimental data reported in PubChem BioAssay AID540335 (Broad Institute, 2011).
# The whole screen tested about 1,300 compounds, of which about 270 (21%) were called active.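 The calls were made as follows: active = dose-dependent rise or fall in viability, either side of zero, with half-maximal concentration at or below a set limit; inconclusive = flat curve at 30 to 70% viability loss, or poor fit; inactive = flat within 30% either way, or potency beyond limit.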 These entries were drawn from the full list. Where a call stands in place of a potency, no number is given. Potency and affinity values are given separately.
# Experiment: proliferation inhibition in MITF-low A375 cells – cell-based, cherry-pick samples, set 2, counter-screen for MITF modulator project, dose response (AID 540335);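 also: A375 human melanoma cells which do not depend on MITF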
# Conditions: CellTiter-Glo ATP luminescence, 24 h; series mostly up to 35 µM
row,Structure (SMILES),outcome
1,CN(C)CCCNc1nc2sc3c(c2c(=O)n1CCc1ccccc1)CCCCC3,inactive
2,Cc1cc(C)c2sc(N(CCCN(C)C)C(=O)COc3ccc(Cl)cc3)nc2c1,inactive
3,COc1ccc(-n2cc(-c3ccc(C)cc3)[n+]3c2SCC3)cc1,inactive
4,O=C(NCC1CCCCC1)C1(CC2CC(c3cccc(Br)c3)=NO2)CCNCC1 (centres undefined),inactive
5,Cc1ccc(C(C)C)c(OCc2nn(CC(=O)c3ccc(Cl)cc3)c3[n+]2CCCCC3)c1,inactive
6,CCOC(=O)N1C(=O)[C@@](CC)(c2ccccc2)N1C(=O)OCC,inactive
7,O=C(N/N=C/c1ccc([N+](=O)[O-])o1)c1ccccc1-n1cccc1,inactive
8,COC(=O)C1=C(C)N(Cc2ccccc2)C(=NCC(C)C)N[C@H]1c1cccc(C(F)(F)F)c1,inactive
9,CCn1c(=O)c([N+](=O)[O-])c(Cl)c2ccccc21,inactive
10,COc1ccc(C(=O)/C=C/C(=O)N(CC(=O)NC2CCCCC2)Cc2cccs2)c(O)c1,inactive
11,Cc1cnc(NC(=O)c2nn(C)cc2[N+](=O)[O-])s1,inactive
12,O=C(CSCC(=O)Nc1ccccc1)N/N=C/c1c(O)ccc2ccccc12,inactive
13,Cn1cc(C(=O)N/N=C/c2c(O)ccc3ccccc23)ccc1=O,inactive
14,CCc1ccccc1NC(=O)CN(C)C(=O)Cn1ncc(Cl)c(Cl)c1=O,inactive
15,COC(=O)c1ccc2c(c1O)C(=O)c1ccccc1C2=O,inactive
16,CC(=O)N(C)C1=C(N2CCOCC2)C(=O)c2ccccc2C1=O,inactive
17,CCN(CC)CCNC(=O)c1ccc(NC(=O)c2cn(-c3ccccc3)nc2-c2cccs2)cc1,inactive
18,CCS(=O)(=O)c1ccc(N=Nc2ccc(O)c3ncccc23)c(OC)c1,inactive
19,O=[N+]([O-])c1ccc(-n2nnnc2-c2ccccc2)c([N+](=O)[O-])c1,inactive
20,CCN1CCN(c2ccc(S(=O)(=O)N3CCCCC3)cc2NC(=O)/C=C/c2ccc([N+](=O)[O-])cc2)CC1,inactive
21,CCN1CCN(c2ccc(S(=O)(=O)N3CCCCC3)cc2NC(=O)/C=C/c2cccc(OC)c2OC)CC1,inactive
22,O=C(N/N=C/c1ccc([N+](=O)[O-])s1)C(O)c1ccccc1 (centres undefined),inactive
23,CC(/C=N/NC(=O)c1cc(-c2ccncc2)nc2ccccc12)=C\c1ccco1,inactive
24,O=C1C(Nc2ccccc2)=C(N2CCCCC2)C(=O)c2ccccc21,inactive
25,CN1CCN(C2=C(NS(=O)(=O)c3ccccc3)C(=O)c3ccccc3C2=O)CC1,inactive
26,CCN1c2ccccc2NC2C1C(C(C)=O)C(=O)N2c1ccc(Cl)cc1 (centres undefined),inactive

row,Structure (SMILES),outcome
1,C=CCNC1=C(Cl)C(=O)c2ccccc2C1=O,inactive
2,O=C(NC1=C(Nc2ccc(Cl)cc2)C(=O)c2ccccc2C1=O)c1ccccc1,inactive
3,CCc1ccc(NC2=CC(=O)C(=O)c3ccccc32)cc1,inactive
4,CCNC1=C(Cl)C(=O)c2ccccc2C1=O,inactive
5,COC1=C(Nc2ccccc2)C(=O)c2ccccc2C1=O,inactive
6,COC1=C(Nc2ccc(O)cc2)C(=O)c2ccccc2C1=O,inactive
7,COc1ccc(C(=O)/C=C/C(=O)N(CC(=O)NC2CCCCC2)CC2CCCO2)c(O)c1 (centres undefined),inactive
8,CC1=NNC(=O)/C1=C\c1cn(-c2ccccc2)nc1-c1ccc(F)cc1,inactive
9,Cc1ccc(-c2c[n+](Cc3ccc(Cl)c(Cl)c3)c3n2CCC3)cc1,inactive
10,COc1cc(/C=C/C(=O)c2ccc3c(c2)OCCO3)cc(Br)c1OCC(=O)N(C)C,inactive
11,O=C(/C=C\c1ccccc1)NCC(=O)N/N=C/c1ccc(O)cc1O,inactive
12,CC1CCN(CC(CS(=O)(=O)c2ccc([N+](=O)[O-])cc2)N2CCC(C)CC2)CC1 (centres undefined),inactive
13,CCc1ccc(-c2cc(C(=O)Nn3cnnc3)c3ccccc3n2)cc1,inactive
14,Cc1cc(C)cc(NC(=O)c2ccc([N+](=O)[O-])o2)c1,inactive
15,O=C(CS(=O)c1ccc(C(F)(F)F)cc1[N+](=O)[O-])Oc1ccccc1 (centres undefined),inactive
16,Cc1ccccc1-c1nc(CN2CCC(C(=O)NCCCN3CCCC(C)C3)CC2)c(C)o1 (centres undefined),inactive
17,Cc1cc(C)c2nc3nc(C)cc(C)c3c(N)c2c1,inactive
18,Cc1cc(C)c2c(N)c(C(=O)N/N=C/c3ccccc3)sc2n1,inactive
19,Cc1oc(-c2ccc(Cl)cc2)nc1CN1CCC(C(=O)NCCCN2CCCC(C)C2)CC1 (centres undefined),inactive
20,FC(F)(F)c1cc(CCN2CCNC[C@@H]2Cc2ccccc2)cc(C(F)(F)F)c1,inactive
21,O=C(N/N=C\c1ccc([N+](=O)[O-])s1)c1cncc(Br)c1,inactive
22,C#CCCc1ccccc1/C=[N+](/C)[O-],inactive
23,N#C/C(=C(/O)c1ccc([N+](=O)[O-])o1)c1nc2ccccc2[nH]1,inactive
24,O=C(COc1ccc2c(c1)CCC2)N1CCc2ccccc21,inactive
25,O=C(CCl)N1c2ccccc2SCC1c1ccccc1 (centres undefined),inactive
26,O=C(Cn1ncc(Cl)c(Cl)c1=O)N1CCOCC1,inactive

row,Structure (SMILES),outcome
1,CC(=O)Nc1ccc(S(=O)(=O)NC2=C(N3CCN(C)CC3)C(=O)c3ccccc3C2=O)cc1,inactive
2,O=C(Nc1cnc2ccccn2c1=O)c1ccc(F)cc1,inactive
3,CN(C)c1nc(C=C(C#N)C#N)c(Cl)n1-c1ccc(F)cc1,inactive
4,O=[N+]([O-])c1ccc(/C=N/n2cnc3ccccc32)s1,inactive
5,CC1CCCC(NC(=O)NC(=O)CCl)C1C (centres undefined),inactive
6,Cc1ccc(NC(=O)Cn2ncc(Cl)c(Cl)c2=O)cc1S(=O)(=O)N1CCCCC1,inactive
7,Cc1cc(Br)ccc1NC(=O)CNC(=O)Cn1ncc(Cl)c(Cl)c1=O,inactive
8,Cn1nnnc1Sc1ncnc2scc(-c3ccc(C#N)cc3)c12,inactive
9,CCN1c2ccccc2NC2N=C(OC)C(c3ccccc3)C21 (centres undefined),inactive
10,COCCN(CC(=O)NC1CCCCC1)C(=O)/C=C/C(=O)c1ccc(OC)cc1O,inactive
11,Cc1ccc(-c2c[n+](Cc3ccc(Cl)cc3)c3n2CCC3)cc1,inactive
12,Cc1[nH]c2ccccc2c1C(=O)CCl,inactive
13,CC(C)C(CCNC1CCN(C)CC1)c1ccc(Cl)cc1 (centres undefined),inactive
14,CCN1CCN(C2=C(NS(=O)(=O)c3ccc(Br)cc3)C(=O)c3ccccc3C2=O)CC1,inactive
15,CC1CCC(C(C)C)C(OC(=O)C[n+]2cc(-c3ccc(Cl)cc3)n3c2CCCCC3)C1 (centres undefined),inactive
16,O=C(O)c1cccc(NC(=S)N/N=C/c2ccccn2)c1,inactive
17,Cc1ccc(C(=O)c2no[n+]([O-])c2C(=O)c2ccc(C)cc2)cc1,inactive
18,COc1ccc(C(=O)/C=C/C(=O)N(CC(=O)NC2CCCCC2)Cc2ccccc2)c(O)c1,inactive
19,O=C(Nc1ccc(Cl)c(S(=O)(=O)N2CCOCC2)c1)c1ccc(OCC2CCCO2)cc1 (centres undefined),inactive
20,O=C(Nc1ccccc1N1CCOCC1)c1ccc([N+](=O)[O-])s1,inactive
21,O=C(Nc1nc(-c2ccccn2)cs1)c1ccc(F)c(S(=O)(=O)N2CCOCC2)c1,inactive
22,COc1ccc(/C=C2\SC(=O)N(CCCC(=O)Nc3cc(Cl)ccc3C(=O)O)C2=O)cc1,inactive
23,Cn1cccc1-c1cc(C(=O)N/N=C/c2cc(Br)ccc2O)[nH]n1,inactive
24,CCOC(=O)CSC1=NC(=O)/C(=C/c2ccc(OC)cc2)S1,inactive
25,N/C(=N\OC(=O)c1ccc(Cl)cc1Cl)c1ccncc1,inactive
26,COCc1cc(C)nc2sc(C(=O)Nc3ccc(OC)cc3)c(N)c12,inactive

row,Structure (SMILES),outcome
1,O=C1c2ccccc2C(=O)N1CCOc1ccccc1,inactive
2,CN1CCN(CCCOc2ccc(-c3ccccc3)cc2)CC1,inactive
3,CN=c1scc(-c2ccccc2F)n1/N=C/c1ccc[nH]1,inactive
4,Cc1ccc(NC(=O)CCC(=O)N/N=C/c2ccc([N+](=O)[O-])o2)cc1C,inactive
5,CC1CC(C)C[N+](=C2C=C(N3CCCC3)CC(C)(C)C2)C1 (centres undefined),inactive
6,O=C(Cn1cc(/C=C\[N+](=O)[O-])c2ccccc21)Nc1ccccc1,inactive
7,Cc1ccc(NC(=O)c2ccc([N+](=O)[O-])o2)cc1S(=O)(=O)N1CCOCC1,inactive
8,COc1ccc2oc(C(=O)Nc3ccc(S(=O)(=O)N(C)C4CCN(C)CC4)cc3)c(C)c2c1,inactive
9,C/C(=N\NC(=O)C(C)Oc1ccc([N+](=O)[O-])cc1)c1ccccn1 (centres undefined),inactive
10,CC(Oc1ccccc1)C(=O)Nc1nc(-c2ccccn2)cs1 (centres undefined),inactive
11,CC(C)C(=O)N1CCN(c2ccc(NC(=O)c3ccc([N+](=O)[O-])o3)cc2)CC1,inactive
12,CC(C)(C)NC(=O)CCN(/N=C/c1ccc([N+](=O)[O-])o1)C1=NS(=O)(=O)c2ccccc21,inactive
13,Cc1c(N=C2C=CC(=O)c3ccccc32)c(=O)n(-c2ccccc2)n1C,inactive
14,COc1cc(/C=N/NC(N)=O)c(Br)cc1OCC(=O)Nc1ccccc1C,inactive
15,COc1ccc(S(=O)NC2CCCCC2)c(OC)c1C (centres undefined),inactive
16,COc1cc(CN2CCC(Cc3ccccc3)CC2)cc(OC)c1OC,inactive
17,O=C(c1nnsc1S(=O)(=O)c1ccc(Cl)cc1)N1CCOCC1,inactive
18,Cc1cc(C)c[n+](C2=C([O-])c3ccccc3C(=O)/C2=N\S(=O)(=O)c2cccs2)c1,inactive
19,O=C(CCl)Nc1cccc(Oc2ccccc2)c1,inactive
20,CC(=O)N1CCc2c(sc(NC(=O)c3ccc([N+](=O)[O-])o3)c2C#N)C1,inactive
21,CN(c1cccc(NC(=O)COc2ccc(Cl)cc2Cl)c1)S(C)(=O)=O,inactive
22,O=C(CC(=O)c1ccccc1)Nc1ccccn1,inactive
23,O=C1Nc2ccc(Br)cc2/C1=C/C(=O)c1ccc2c(c1)OCO2,inactive
24,COc1ccc(/C=N/Nc2cc(C)nc(-n3nc(C)cc3C)n2)c(OC)c1,inactive
25,Cc1ccc(S(=O)(=O)/N=C2\C(=O)c3ccccc3C([O-])=C2n2cc[n+](CCC(C)C)c2)cc1,inactive
26,CCC(=O)N1CCN(c2ccc(NC(=O)c3ccc([N+](=O)[O-])o3)cc2)CC1,inactive
